Reference: PubChem BioAssay (Tox21)
Inconclusive results are not listed. Calls of active or inactive are those of the source. Unless noted, the call rests on the fitted dose curve; in most records, active means well fitted curve in the direction sought with a large enough effect in the repeat runs; inconclusive means weak or mixed curves; inactive means no such curve, though single readings can be large; an effect the other way counts as inactive or inconclusive.

Tests used:
[1] = target: Aryl hydrocarbon receptor (Homo sapiens) (UniProt P35869); experiment: qHTS assay to identify small molecule that activate the aryl hydrocarbon receptor (AhR) signaling pathway (AID 743085);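 further: HG2L7.5c1 human HepG2 liver cells with stably integrated DRE-driven firefly reporter; series mostly up to about 70 µM; on the % scale 0 is the no-effect control and ±100 the full control effect; nearly all actives have a fitted effect of over 15% in size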
Chain of Aryl hydrocarbon receptor (Homo sapiens) (P35869 whole entry, looked up): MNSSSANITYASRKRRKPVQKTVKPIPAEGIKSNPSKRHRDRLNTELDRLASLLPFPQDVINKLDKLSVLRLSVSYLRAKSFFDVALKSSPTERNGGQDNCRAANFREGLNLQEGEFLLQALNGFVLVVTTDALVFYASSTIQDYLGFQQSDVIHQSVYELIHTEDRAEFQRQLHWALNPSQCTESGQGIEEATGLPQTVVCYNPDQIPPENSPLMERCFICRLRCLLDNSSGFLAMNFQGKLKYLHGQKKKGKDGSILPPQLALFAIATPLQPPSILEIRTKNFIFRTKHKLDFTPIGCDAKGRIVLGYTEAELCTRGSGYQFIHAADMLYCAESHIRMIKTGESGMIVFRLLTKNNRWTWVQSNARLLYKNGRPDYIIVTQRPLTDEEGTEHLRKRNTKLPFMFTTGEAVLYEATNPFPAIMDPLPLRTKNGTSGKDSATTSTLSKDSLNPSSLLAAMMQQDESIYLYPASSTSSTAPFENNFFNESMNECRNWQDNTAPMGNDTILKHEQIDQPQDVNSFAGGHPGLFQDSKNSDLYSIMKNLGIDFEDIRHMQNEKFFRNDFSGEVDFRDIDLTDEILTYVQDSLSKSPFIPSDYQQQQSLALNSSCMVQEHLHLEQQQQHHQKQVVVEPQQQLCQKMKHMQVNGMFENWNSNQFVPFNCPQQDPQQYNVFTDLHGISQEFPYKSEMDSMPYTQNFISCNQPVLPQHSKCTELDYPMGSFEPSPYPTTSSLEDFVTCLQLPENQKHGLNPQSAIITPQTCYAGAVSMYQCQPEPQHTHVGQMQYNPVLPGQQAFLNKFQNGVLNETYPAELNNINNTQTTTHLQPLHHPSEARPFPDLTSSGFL
Method in brief: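 Reporter assay in engineered HepG2 line HG2L7.5c1, whose plasmid carries twenty dioxin responsive elements upstream of firefly luciferase. Treatment lasted 24 h at 37C; ONE-Glo luminescence gauged induction.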

[2] = qHTS assay to identify small molecule that activate the aryl hydrocarbon receptor (AhR) signaling pathway - cell viability counter screen (AID 743086); further: nearly all actives have a fitted effect of over 45% in size; further: potency means the concentration at half of the fitted maximal effect
Method in brief: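 HepG2-AhR-luc (HG2L7.5c1) cells, 4000/well, were preincubated 5 h at 37C, exposed to compound in qHTS format for 24 hr at 37C, then given CellTiter-Fluor for 30 min; viability was read as fluorescence in the reporter wells.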

[3] = qHTS assay to identify small molecule antagonists of the peroxisome proliferator-activated receptor gamma (PPARg) signaling pathway - cell viability counter screen (AID 743194); further: nearly all actives have a fitted effect of over 55% in size; further: potency means the concentration at half of the fitted maximal effect
Method in brief: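 PPARg-UAS-bla HEK293H cells were plated, rested 5 h at 37 C, then treated with compounds plus rosiglitazone (50 nM final) for 17 h at 37 C; viability was then read by CellTiter-Glo luminescence after 30 min at room temperature.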

[4] = qHTS assay for small molecule agonists of the antioxidant response element (ARE) signaling pathway - cell viability counter screen (AID 743203; calls by dose curve; further: nearly all actives have a fitted effect of over 55% in size; further: potency means the concentration at half of the fitted maximal effect)
Method in brief: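 Following 16 hrs of compound treatment at 37C, HepG2 cells with an ARE-controlled beta-lactamase gene were lysed with CellTiter-Glo. Luminescence was read after 30 min at room temperature.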

[5] = qHTS assay to identify small molecule agonists of the peroxisome proliferator-activated receptor delta (PPARd) signaling pathway - cell viability counter screen (AID 743211); further: nearly all actives have a fitted effect of over 55% in size; further: potency means the concentration at half of the fitted maximal effect
Method in brief: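 Multiplexed format: after the 2 h room-temperature LiveBLAzer B/G FRET step, CellTiter-Glo was added to the same wells. Luminescence after 30 min gave cell viability; compound exposure was 17 h at 37C.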

[6] = qHTS assay to identify aromatase inhibitors - cell viability counter screen (AID 743084);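 further: cells stimulated with testosterone during compound exposure; potency means the concentration at half of the fitted maximal effect; nearly all actives have a fitted effect of over 55% in size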
[7] = target: Peroxisome proliferator-activated receptor gamma (Homo sapiens) (UniProt P37231); experiment: qHTS assay to identify small molecule antagonists of the peroxisome proliferator-activated receptor gamma (PPARg) signaling pathway (AID 743191; calls by dose curve; further: nearly all actives have a fitted effect of over 30% in size; further: potency means the concentration at half of the fitted maximal effect)
Chain of Peroxisome proliferator-activated receptor gamma (Homo sapiens) (P37231 whole entry, looked up): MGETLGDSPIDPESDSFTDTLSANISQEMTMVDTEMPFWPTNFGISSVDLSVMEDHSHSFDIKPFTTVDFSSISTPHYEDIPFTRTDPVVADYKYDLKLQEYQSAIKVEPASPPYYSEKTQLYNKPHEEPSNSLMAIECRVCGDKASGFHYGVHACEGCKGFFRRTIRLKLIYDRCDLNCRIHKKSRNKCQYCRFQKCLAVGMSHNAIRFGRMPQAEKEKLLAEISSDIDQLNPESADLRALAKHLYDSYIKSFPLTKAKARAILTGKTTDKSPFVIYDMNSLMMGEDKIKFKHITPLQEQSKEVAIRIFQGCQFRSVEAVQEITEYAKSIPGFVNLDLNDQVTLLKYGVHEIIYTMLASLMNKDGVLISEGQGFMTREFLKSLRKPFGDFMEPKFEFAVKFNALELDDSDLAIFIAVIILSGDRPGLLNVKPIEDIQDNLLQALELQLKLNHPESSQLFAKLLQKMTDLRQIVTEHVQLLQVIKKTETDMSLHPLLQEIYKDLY
Method in brief: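 GeneBLAzer PPARg UAS-bla HEK293H cells carrying a UAS-driven beta-lactamase reporter were plated at 3000 cells/well, preincubated 5 h at 37C, then given compound for 17 h at 37C; LiveBLAzer B/G FRET substrate was read after 1 h at room temperature.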

[8] = qHTS assay for small molecule activators of the heat shock response signaling pathway - cell viability counter screen (AID 743209); further: on the % scale 0 is the no-effect control and ±100 the full control effect; nearly all actives have a fitted effect of over 50% in size
Method in brief: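 Readout: CellTiter-Glo luminescence, 30 min at room temperature. System: HSE-bla HeLa cells, 1500/well, plated overnight. Treatment: compounds in DMSO, 5 h at 37 C.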

[9] = qHTS assay for small molecule activators of the heat shock response signaling pathway (AID 743210; active means well fitted activation curve with a large enough effect in the signal ratio in the repeat runs, with a control signal flat, not every such curve was filed as active; the % refers to the signal ratio;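 further: HeLa cells with beta-lactamase reporter driven by heat shock elements; series mostly up to about 63 µM; on the % scale 0 is the no-effect control and ±100 the full control effect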)
Method in brief: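 Reporter gene assay: HeLa cells stably bearing an HSE-bla construct, compound treatment 5 h at 37 C, LiveBLAzer substrate 2.5 h at RT, fluorescence intensity.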

[10] = target: Peroxisome proliferator-activated receptor delta (Homo sapiens) (UniProt Q03181); experiment: qHTS assay to identify small molecule agonists of the peroxisome proliferator-activated receptor delta (PPARd) signaling pathway (AID 743212; calls by dose curve; further: on the % scale 0 is the no-effect control and ±100 the full control effect)
Chain of Peroxisome proliferator-activated receptor delta (Homo sapiens) (Q03181 whole entry, looked up): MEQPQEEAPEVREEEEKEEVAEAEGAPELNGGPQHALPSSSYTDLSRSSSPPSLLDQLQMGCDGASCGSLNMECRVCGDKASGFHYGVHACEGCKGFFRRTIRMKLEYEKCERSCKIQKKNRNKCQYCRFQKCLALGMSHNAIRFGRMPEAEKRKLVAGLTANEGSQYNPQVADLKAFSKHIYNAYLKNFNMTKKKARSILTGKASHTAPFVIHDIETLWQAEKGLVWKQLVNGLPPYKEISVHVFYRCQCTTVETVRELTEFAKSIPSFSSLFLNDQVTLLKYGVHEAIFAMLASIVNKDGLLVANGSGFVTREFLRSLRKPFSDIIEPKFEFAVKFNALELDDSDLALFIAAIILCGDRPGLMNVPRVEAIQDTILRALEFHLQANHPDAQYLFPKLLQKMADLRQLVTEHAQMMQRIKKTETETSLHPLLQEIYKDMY
Method in brief: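 A PPARd-bla HEK293H line with beta-lactamase under an Upstream Activator Sequence is treated with compounds at 37 C. Substrate loading for 2 h at room temperature precedes the fluorescence measurement.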

[11] = target: Peroxisome proliferator-activated receptor delta (Homo sapiens) (UniProt Q03181); experiment: qHTS assay to identify small molecule antagonists of the peroxisome proliferator-activated receptor delta (PPARd) signaling pathway (AID 743215; active means well fitted inhibition curve with a large enough effect in the signal ratio in the repeat runs, not every such curve was filed as active; the % refers to the signal ratio;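 further: cells stimulated with agonist L165041 at 300 nM final during compound exposure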; further: potency means the concentration at half of the fitted maximal effect)
Method in brief: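 HEK293H UAS-bla, PPARd; agonist L165041 300 nM final with cpd in DMSO; 37 C 17 h; FRET substrate, RT 2 h; fluorescence intensity.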

[12] = qHTS assay to identify small molecule agonists of the farnesoid-X-receptor (FXR) signaling pathway - cell viability counter screen (AID 743218); further: nearly all actives have a fitted effect of over 45% in size; further: potency means the concentration at half of the fitted maximal effect
Method in brief: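 Parallel cytotoxicity test: compound-treated (16 h, 37 C) HEK 293T FXR-bla reporter cells were lysed with CellTiter-Glo and luminescence recorded.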

[13] = target: Bile acid receptor (Homo sapiens) (UniProt Q96RI1); experiment: qHTS assay to identify small molecule agonists of the farnesoid-X-receptor (FXR) signaling pathway (AID 743220; active means well fitted activation curve with a large enough effect in the signal ratio in the repeat runs, not every such curve was filed as active; the % refers to the signal ratio; further: potency means the concentration at half of the fitted maximal effect)
Chain of Bile acid receptor (Homo sapiens) (Q96RI1 whole entry, looked up): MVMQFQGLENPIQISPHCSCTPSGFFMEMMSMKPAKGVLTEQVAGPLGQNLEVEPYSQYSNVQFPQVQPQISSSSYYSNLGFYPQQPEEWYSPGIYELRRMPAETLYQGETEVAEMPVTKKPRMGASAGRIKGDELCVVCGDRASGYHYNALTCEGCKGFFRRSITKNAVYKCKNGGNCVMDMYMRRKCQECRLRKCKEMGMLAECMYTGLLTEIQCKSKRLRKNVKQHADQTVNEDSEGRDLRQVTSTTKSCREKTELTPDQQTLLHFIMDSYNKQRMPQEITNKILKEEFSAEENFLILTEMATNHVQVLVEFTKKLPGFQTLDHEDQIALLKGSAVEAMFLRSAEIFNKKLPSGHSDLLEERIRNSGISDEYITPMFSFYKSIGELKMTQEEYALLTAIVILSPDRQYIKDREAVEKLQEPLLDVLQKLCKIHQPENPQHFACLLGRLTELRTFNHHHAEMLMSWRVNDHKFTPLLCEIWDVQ
Method in brief: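 Beta-lactamase reporter under UAS control in GeneBLAzer FXR HEK 293T cells (5000/well) measured with LiveBLAzer FRET substrate after 2 h at room temperature. Compound exposure lasted 16 h at 37C.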

[14] = target: Vitamin D3 receptor (Homo sapiens) (UniProt P11473); experiment: qHTS assay to identify small molecule agonists of the vitamin D receptor (VDR) signaling pathway (AID 743222; calls by dose curve; further: on the % scale 0 is the no-effect control and ±100 the full control effect)
Chain of Vitamin D3 receptor (Homo sapiens) (P11473 whole entry, looked up): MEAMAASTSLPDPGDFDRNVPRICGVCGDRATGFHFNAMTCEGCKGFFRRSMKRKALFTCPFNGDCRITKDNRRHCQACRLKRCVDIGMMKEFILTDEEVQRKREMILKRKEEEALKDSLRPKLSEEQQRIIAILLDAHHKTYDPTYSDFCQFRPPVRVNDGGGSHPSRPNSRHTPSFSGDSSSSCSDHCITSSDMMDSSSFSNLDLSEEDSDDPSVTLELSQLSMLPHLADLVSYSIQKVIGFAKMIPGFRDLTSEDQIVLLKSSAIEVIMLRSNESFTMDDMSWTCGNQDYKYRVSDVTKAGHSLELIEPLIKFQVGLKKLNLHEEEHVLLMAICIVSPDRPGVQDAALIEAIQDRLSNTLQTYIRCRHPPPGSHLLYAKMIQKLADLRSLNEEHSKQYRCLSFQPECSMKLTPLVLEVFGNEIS
Method in brief: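 In VDR-bla cells, compound-induced beta-lactamase expression is quantified by FRET substrate fluorescence. Treatment lasts 16 h at 37C; substrate develops 2 h at room temperature.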

[15] = target: Peroxisome proliferator-activated receptor gamma (Homo sapiens) (UniProt P37231); experiment: qHTS assay to identify small molecule agonists of the peroxisome proliferator-activated receptor gamma (PPARg) signaling pathway (AID 743094; active means well fitted activation curve with a large enough effect in the signal ratio in the repeat runs, not every such curve was filed as active; the % refers to the signal ratio; further: on the % scale 0 is the no-effect control and ±100 the full control effect)
Method in brief: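 Compounds dissolved in DMSO were added to PPARg UAS-bla HEK293H cells for 17 h at 37C, and reporter expression was quantified by fluorescence intensity after 1 h with LiveBLAzer B/G FRET substrate.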

[16] = qHTS assay to identify small molecule antagonists of the peroxisome proliferator-activated receptor delta (PPARd) signaling pathway - cell viability counter screen (AID 743213); further: on the % scale 0 is the no-effect control and ±100 the full control effect; nearly all actives have a fitted effect of over 50% in size
Method in brief: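 PPARd-bla HEK293H cells were treated with compounds plus agonist L165041 (300 nM final) for 17 h at 37 C. Viability was then read in the same wells by CellTiter-Glo luminescence after 30 min at room temperature.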

[17] = qHTS assay to identify small molecule antagonists of the farnesoid-X-receptor (FXR) signaling pathway - cell viability counter screen (AID 743221; active means well fitted cell-killing curve with a large enough effect in the repeat runs, not every such curve was filed as active; further: on the % scale 0 is the no-effect control and ±100 the full control effect; nearly all actives have a fitted effect of over 50% in size)
Method in brief: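 CellTiter-Glo, 30 min RT, luminescence; same wells as the LiveBLAzer FRET read. Cells: FXR-UAS-bla HEK 293T. Treatment: compound with chenodeoxycholic acid 50 uM final, 16 h at 37 C.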

[18] = qHTS assay for small molecule agonists of the antioxidant response element (ARE) signaling pathway (AID 743202; active means well fitted activation curve with a large enough effect in the signal ratio in the repeat runs, not every such curve was filed as active; the % refers to the signal ratio; further: potency means the concentration at half of the fitted maximal effect)
Method in brief: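 Compounds delivered in DMSO to ARE-bla HepG2 cells (2,000 cells/well, pre-incubated 5 h) and left 16 h at 37 C. LiveBLAzer B/G FRET substrate then added for 2 h at RT before fluorescence reading.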

[19] = target: Vitamin D3 receptor (Homo sapiens) (UniProt P11473); experiment: qHTS assay to identify small molecule antagonists of the vitamin D receptor (VDR) signaling pathway (AID 743223; active means well fitted inhibition curve with a large enough effect in the signal ratio in the repeat runs, not every such curve was filed as active; the % refers to the signal ratio; further: on the % scale 0 is the no-effect control and ±100 the full control effect)
Method in brief: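 After VDR-bla cells are plated and left 4 h at 37C, DMSO-dissolved compounds and 3 nM (final) calcitriol agonist are added. Incubation continues 16 h at 37C; FRET beta-lactamase substrate then develops 2 h at room temperature.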

[20] = target: Bile acid receptor (Homo sapiens) (UniProt Q96RI1); experiment: qHTS assay to identify small molecule antagonists of the farnesoid-X-receptor (FXR) signaling pathway (AID 743217; active means well fitted inhibition curve with a large enough effect in the signal ratio in the repeat runs, not every such curve was filed as active; the % refers to the signal ratio; further: on the % scale 0 is the no-effect control and ±100 the full control effect)
Method in brief: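 GeneBLAzer FXR-UAS-bla HEK 293T, CDCA-stimulated (50 uM final). Compound treatment 16 h, 37 °C. Detection: beta-lactamase cleavage of B/G FRET substrate, fluorescence.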

O=S(c1cc(Cl)cc(Cl)c1O)c1cc(Cl)cc(Cl)c1O
active: Potency [3] 26.6 µM | Potency [4] 11.9 µM | Potency [5] 23.7 µM
inactive: Potency [1] | Potency [2]

CCN(CC)CCNc1ccc(CNC=O)c2sc3ccc(OC)cc3c(=O)c12
inactive: Potency [8] | Potency [9] | Potency [10] | Potency [14]
active: Potency [6] 48.6 µM | Potency [2] 5.45 µM | Potency [7] 12.3 µM | Potency [4] 48.6 µM | Potency [5] 30.9 µM | Potency [11] 15.5 µM | Potency [12] 4.9 µM | Potency [13] 6.92 µM

Cc1ccc(N=Nc2c(O)c(C(=O)O)cc3ccccc23)c(S(=O)(=O)O)c1
inactive: Potency [15] | Potency [7] | Potency [3] | Potency [4] | Potency [8] | Potency [9] | Potency [5] | Potency [16] | Potency [12] | Potency [17]
active: Potency [6] 6.65 µM

CN(C)c1ccc(/C=C/c2ccc([N+](=O)[O-])cc2)cc1
inactive: activity change, negative = cytotoxicity [3] 9.25% [at 5.95 µM] | activation [18] -18.5% [at 8.36 µM] | viability change, negative = cytotoxic [4] 0.634% [at 8.36 µM] | activity change, negative = cytotoxicity [8] -1.13% [at 5.95 µM] | activation [9] 0.443% [at 5.95 µM] | viability change, negative = cytotoxic [16] 1.68% [at 6.26 µM] | viability change, negative = cytotoxic [12] -8.77% [at 5.95 µM] | activation [13] -3.79% [at 5.95 µM] | activity change, negative = cytotoxicity [17] -0.888% [at 5.95 µM] | activity change, negative = inhibition [19] -22.2% [at 6.95 µM]

Nc1ccc([N+](=O)[O-])c(C(F)(F)F)c1
inactive: Potency [7] | Potency [3] | Potency [18] | Potency [8] | Potency [9] | Potency [5] | Potency [16] | Potency [12] | Potency [13] | Potency [17] | outcome [19]

C/C=C(/C(=C/C)c1ccc(OC(C)=O)cc1)c1ccc(OC(C)=O)cc1
active: Potency [18] 13.3 µM
inactive: Potency [4] | Potency [8] | Potency [12] | Potency [17]

NS(=O)(=O)c1ccc(N2CCCCS2(=O)=O)cc1
inactive: Potency [3] | Potency [18] | Potency [4] | Potency [9] | Potency [5] | Potency [16] | Potency [20] | Potency [12] | Potency [13] | Potency [17] | outcome [19]

CCC(C)c1cc(C(C)(C)C)c(O)c(C(C)(C)C)c1 (centres undefined)
inactive: Potency [2] | Potency [3] | Potency [4] | Potency [16] | Potency [11] | Potency [17] | Potency [14]

CCN(CC)c1ccc(C(=C2C=CC(=[N+](CC)CC)C=C2)c2cc(S(=O)(=O)O)ccc2S(=O)(=O)[O-])cc1
inactive: Potency [3] | Potency [18] | Potency [4] | Potency [9] | Potency [16] | Potency [20] | Potency [13] | Potency [17] | Potency [14]

CCCC(=O)Nc1ccc(O)c(C(C)=O)c1
inactive: Potency [3] | Potency [18] | Potency [8] | Potency [9] | Potency [5] | Potency [11] | Potency [12] | Potency [17]

CC(C)O.CC(C)O.CCOC(=O)/C=C(\C)O.CCOC(=O)/C=C(\C)O.[Ti]
inactive: Potency [2] | Potency [3] | Potency [4] | Potency [8] | Potency [9] | Potency [5] | Potency [16] | Potency [12] | Potency [14] | outcome [19]
